AI-2 QS mod – Vibrio harveyi AI-2 quorum sensing modulators, primary screen, JMH597 strain, luminescence/OD600 ratio; Vibrio harveyi JMH597 AI-2 luminescence/OD600 ratio, 9 h; stronger effect = lower value; strain lacks LuxN and CqsS sensors; 0 = neutral-control median; activity change, % at 7.5 µM; 0.4% of 300,000 active; AID 2094, 2009; in the data active = activity change below about -75%, passing the limit was not always enough; inconclusive = no clear call, values can overlap the other calls;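 also: luminescence divided by OD600 gain over 9 h not by final OD600 alone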
sPLA2-III inh – human group III sPLA2 inhibitors, primary screen, biochemical, QFRET, BODIPY PC-A2 liposome substrate. 0.56% of 370,000 active. QFRET BODIPY PC-A2 liposome hydrolysis, fluorescence. inhibition, % at 12.2 µM. Group 3 secretory phospholipase A2 (Homo sapiens), Q9NZ20. AID 743126, 2013;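 active = inhibition above mean plus 3 SD of compounds lying within the high and low control bounds, cut at about 19% in these data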;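 also: 0% = median of test compound wells and 100% = no enzyme DMSO wells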
ARNT-TACC3 inh – disruptors of ARNT/TACC3 protein interaction, primary screen, biochemical, AlphaScreen, single concentration; Transforming acidic coiled-coil-containing protein 3 (Homo sapiens), Q9Y6A5; AlphaScreen His-ARNT PAS-B/GST-TACC3 binding, luminescence; TACC3 fragment carries E629A point mutation; inhibition, % at 9.99 µM; 0.66% of 390,000 active;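 active = mean inhibition of replicates at least 50% and at least half of replicates each reaching 50%; inconclusive = half or more replicates reach 50% but mean below 50%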;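 also: 0% = complete ARNT plus TACC3 wells and 100% = ARNT alone without TACC3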
Rin1-Abl PPI inh – inhibitors of Rin1-Abl protein binding, primary screen, biochemical, TR-FRET; Tyrosine-protein kinase ABL1 (Homo sapiens) + Ras and Rab interactor 1 (Homo sapiens), …; inhibition, % at 7.35 µM; 0.4% of 360,000 active; in the data active = inhibition above about 5%, passing the limit was not always enough
JMH597 growth rt – Vibrio harveyi growth inhibition, confirmation, counter-screen for AI-2 quorum sensing project, JMH597 strain, OD600 absorbance; AID 2726, 2010; 9 h; lacks LuxN and CqsS sensors; growth inhibition, % at 7.5 µM; 1% of 750 active; shares compounds with AI-2 QS mod;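 active = every replicate shows growth inhibition above 50%; inconclusive = at least half, but not all, replicates pass that cutoff; inactive = fewer than half of replicates pass it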
BB721 const-QS lum – luminescence inhibition in constitutive-on V. harveyi, confirmation, counter-screen for LuxS inhibitor project, strain BB721, luminescence readout | Vibrio harveyi BB721 luminescence, 9 h | 95% of 750 active | inhibition, % at 7.5 µM | shares compounds with AI-2 QS mod;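 active = inhibition above about 80% in every replicate, not just on average, limit read from the data; inconclusive = at least half of replicates past the limit, but not all; inactive = fewer than half of replicates past the limit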
BB721 growth – growth inhibition of V. harveyi BB721, confirmation, cytotoxicity control for AI-2 quorum sensing inhibitors, strain BB721, absorbance OD600 | shares compounds with AI-2 QS mod | Vibrio harveyi BB721 growth, 9 h | growth inhibition, % at 7.5 µM | 3% of 750 active | AID 2728, 2010;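 active = every replicate shows growth inhibition above 50%; inconclusive = at least half but not all replicates above 50% inhibition; inactive = under half of replicates above 50% inhibition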
JMH597 AI-2 mod – Vibrio harveyi AI-2 signaling luminescence modulation – JMH597 strain, confirmation; shares compounds with AI-2 QS mod; Vibrio harveyi JMH597 AI-2 quorum sensing luminescence, 9 h; luxN and CqsS knockout, AI-2 only; inhibition, % at 7.5 µM; 97% of 750 active;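 active = every replicate shows more than 75% inhibition of signal versus neutral control wells; inconclusive = half to three quarters of replicates exceed 75% inhibition; inactive = fewer than half of replicates exceed 75% inhibition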
Starred values were filed as active, the others as inactive; ? = inconclusive; · = no result given; + = active, no number. Only some compounds are listed: those with a hit (about 1.5% of all), similar ones and a draw of the others.

SMILES	AI-2 QS mod	sPLA2-III inh	ARNT-TACC3 inh	Rin1-Abl PPI inh	JMH597 growth rt	BB721 const-QS lum	BB721 growth	JMH597 AI-2 mod
COc1cccc(NC(=O)COC(=O)Cc2ccc(Br)cc2)c1	-7.1	-11.9	·	5.0	·	·	·	·
c1cncc(-c2nc3cc4ccccc4cc3[nH]2)c1	-7.9	-2.8	1.5	-6.3	·	·	·	·
O=C(Nc1ccc(N2CCCCCC2)cc1)c1ccccc1Cl	-64.4	16.4	-11.0	-2.0	·	·	·	·
Cc1cc(-c2n[nH]c(=S)n2N=Cc2cccc(Oc3ccccc3)c2)n[nH]1	·	3.8	·	·	·	·	·	·
O=C(c1ccccc1)c1coc2c1C(=O)c1ccccc1C2=O	17.2	11.6	9.5	-1.8	·	·	·	·
O=C(Cn1nnc(-c2ccccc2)n1)NNC(=O)c1ccccc1	2.7	-4.3	-3.0	-2.1	·	·	·	·
COc1ccc(NC(=O)Nc2ccc3c(c2)[C@H]2C[C@@H](CC(=O)N4CCOCC4)O[C@H](CO)[C@H]2O3)cc1	·	·	-2.6	·	·	·	·	·
N/C(=N\OC(=O)Cc1ccc(Cl)cc1)c1ccccn1	-87.0*	-1.6	4.1	0.0	1.7	91.1*	4.9	93.1*
CSC(=S)NN=C(C)c1cccc(C)n1	·	14.8	58.9*	4.4	·	·	·	·
Cc1nc(-c2cccnc2)sc1C(=O)Nc1cccc(C(F)(F)F)c1	-85.6*	-3.8	4.1	-4.6	-15.3	85.4*	9.6	89.5*
CCCCCC(=O)NC(=S)Nc1ccc2oc(=O)ccc2c1	-90.0*	4.3	-4.0	-2.2	19.0	98.5*	39.8	97.9*
Fc1ccc(NC(=S)Nc2ccc3nccnc3c2)cc1	0.0	7.0	63.8*	0.0	·	·	·	·
COc1ccc(NC(=O)Nc2ccc3c(c2)[C@@H]2C[C@@H](CC(=O)N4CCCCC4)O[C@@H](CO)[C@@H]2O3)cc1	·	·	-4.9	·	·	·	·	·
C[C@@H]1CN([C@@H](C)CO)C(=O)c2cccc(NS(C)(=O)=O)c2O[C@@H]1CN(C)C(=O)Nc1ccc2c(c1)OCO2	·	·	+	·	·	·	·	·
O=c1cnnc(N/N=C/c2ccc3c(c2)OCO3)[nH]1	15.2	-1.1	15.2	0.9	·	·	·	·
COc1ccc(NC(=O)N(C)C[C@@H]2Oc3ccc(NS(=O)(=O)c4cn(C)cn4)cc3C(=O)N([C@H](C)CO)C[C@H]2C)cc1	·	·	+	·	·	·	·	·
CC(=O)c1cccc(NC(=O)C2CC(c3ccc(F)cc3)=NO2)c1 (stereo not drawn)	-90.5*	-1.3	-0.7	-3.8	25.5	96.9*	19.1	98.5*
C[C@@H]1CN([C@@H](C)CO)C(=O)c2cc(-c3ccc(F)cc3)cnc2O[C@H]1CN(C)Cc1cncnc1	·	·	-7.1	·	·	·	·	·
Cc1cccc(NC(=O)NCc2ccc3c(c2)OCO3)c1	-87.3*	1.1	-5.1	1.0	-15.3	95.8*	11.6	95.8*
O=C(NCc1cccs1)C(=O)c1c[nH]c2ccccc12	-91.6*	0.7	-8.2	3.0	20.4	97.4*	-1.4	97.7*
CC(=O)Nc1nc2ccccc2n1CCOc1ccccc1	18.0	-4.8	-0.9	-0.5	·	·	·	·
C=CCOc1c(CNc2ccc(C(=O)O)cc2)cccc1OCC	-89.0*	-1.6	4.7	2.2	4.7	95.4*	-1.7	97.8*
C[C@@H]1CCCCO[C@@H](CN(C)S(=O)(=O)c2ccccc2)[C@H](C)CN([C@@H](C)CO)C(=O)c2cc(NC(=O)Nc3cccc4ccccc34)ccc2O1	·	·	-23.6	·	·	·	·	·
CC(=O)Nc1ccc(C(=O)OCc2ccc(Cl)cc2)cc1	-90.7*	-16.5	-2.7	-0.3	-11.9	96.9*	57.8*	95.8*
O=C(CN1C(=O)NC2(CCc3ccccc32)C1=O)Nc1ccc(N2CCOCC2)cc1 (stereo not drawn)	-89.0*	-3.8	1.0	-0.8	6.9	88.1*	8.7	93.1*
SMILES	AI-2 QS mod	sPLA2-III inh	ARNT-TACC3 inh	Rin1-Abl PPI inh	JMH597 growth rt	BB721 const-QS lum	BB721 growth	JMH597 AI-2 mod
Cc1ccc(Sc2nnc(-c3ccccc3)cc2C#N)cc1	0.4	6.2	-1.2	-0.1	·	·	·	·
CCOc1cccc(/C=N\NC(=O)Cc2cccs2)c1O	·	-18.5	·	·	·	·	·	·
CC(=O)Nc1ccc(NC(=O)CCn2c(=O)oc3ccccc32)cc1	31.8	·	-3.4	0.7	·	·	·	·
CCOC(=O)c1ccc(S(=O)(=O)Nc2ccc3cn[nH]c3c2)cc1	-90.0*	-30.4	-10.3	-0.4	28.2	95.0*	28.4	97.0*
CN(C)C(=O)C[C@@H]1C=C[C@@H](NC(=O)NC2CCCCC2)[C@H](CO)O1	·	·	-10.3	·	·	·	·	·
COCC(=O)Nc1ccc2c(c1)C(=O)N(C)[C@@H]1CC[C@H](CC(=O)Nc3cn(C)nc3C)O[C@H]1CO2	·	·	-1.6	·	·	·	·	·
CC(=O)NC(c1ccccc1)c1cc([N+](=O)[O-])c2cccnc2c1O (stereo not drawn)	-89.9*	6.2	41.6	3.1	·	·	·	·
CCNC(=O)C[C@H]1CC[C@H]2[C@@H](COC[C@@H](O)CN2C(=O)Nc2ccc3c(c2)OCO3)O1	·	·	9.7	·	·	·	·	·
CCCNC(=O)Nc1ccc2c(c1)C(=O)N(C)C[C@H](OC)[C@@H](C)CN(Cc1ccc(-c3ccccn3)cc1)[C@H](C)CO2	·	·	-1.1	·	·	·	·	·
CCNc1nc(NCC)nc(OCCOC(C)=O)n1	18.1	-2.7	-6.4	2.4	·	·	·	·
C[C@@H]1CN([C@@H](C)CO)C(=O)c2cc(NC(=O)CCCN(C)C)ccc2O[C@@H](C)CCCCO[C@@H]1CN(C)Cc1ccncc1	·	·	11.8	·	·	·	·	·
C[C@@H]1CN([C@H](C)CO)C(=O)Cc2cc(NS(=O)(=O)c3cn(C)cn3)ccc2O[C@@H]1CN(C)Cc1ccncc1	·	·	-2.3	·	·	·	·	·
COc1ccc(CCC(=O)Nc2cccc(Cl)c2)cc1	-82.9*	5.0	-12.1	-1.1	·	·	·	·
CC(=NNC(=S)N1CCCCC1)c1ccccn1	·	1.8	·	-0.6	·	·	·	·
Cc1ccc(S(=O)(=O)NCc2nc(-c3ccccc3)no2)cc1	27.1	-1.1	-17.9	4.8	·	·	·	·
Cc1ccccc1-c1ccc(=O)n(CC(=O)Nc2ccc(S(=O)(=O)N(C)C)cc2)n1	-87.0*	-20.4	-1.9	-3.0	21.3	92.8*	7.0	96.5*

High-throughput results from PubChem.
